Data on 9 compounds can be found in PubChem BioAssay (NCI).

This is part of a sample that, as a whole, favours compounds with a hit. Of some 79,000 tested, about 15% had one in any assay. Values without a mark were called inactive. Active and inactive are the calls of the source. No stated cut-off is given here; in the data, active means growth inhibition above about 70%; inactive means the rest.

Assay [1] in a line: NCI Yeast Anticancer Drug Screen. Data for the rad50 strain (AID 155).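 Further: 0% = growth of vehicle-only cultures of the same strain.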 To be noted: S. cerevisiae rad50 strain growth inhibition, active compounds read high. The gist of the method: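 A DNA repair-deficient yeast mutant serves as the test organism; compound-induced growth inhibition is calculated against vehicle-treated cells.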
A short description of assay [2]: NCI Yeast Anticancer Drug Screen. Data for the mec2-1 strain (AID 157). The note with it: S. cerevisiae mec2-1 strain, active compounds read high. The gist of the method: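 Yeast mec2-1 mutant treated with compound. Readout: growth inhibition vs vehicle controls.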
The nature of assay [3]: NCI Yeast Anticancer Drug Screen. Data for the sgs1 mgt1 strain (AID 161).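 Further: 0% = growth of cultures given vehicle only.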 The note with it: S. cerevisiae sgs1 mgt1 strain, active compounds read high. A digest of the protocol:
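Inhibition of yeast growth, normalised to vehicle-treated controls, is reported for a strain bearing genetic alterations in DNA damage repair.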

Assay [4] in a line: NCI Yeast Anticancer Drug Screen. Data for the cln2 rad14 strain (AID 165).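 Further: 0% = growth equal to vehicle treated cultures.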 To be noted: S. cerevisiae cln2 rad14 strain, active compounds read high. The gist of the method:
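cln2 rad14 yeast strain; compound exposure; growth inhibition read vs vehicle controls.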

A short description of assay [5]: NCI Yeast Anticancer Drug Screen. Data for the bub3 strain (AID 167). The note with it: S. cerevisiae bub3 mutant strain, active compounds read high. The gist of the method:
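Inhibition values come from growth of compound-treated mutant yeast normalised to vehicle-treated controls.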

Assay [6] in a line: NCI Yeast Anticancer Drug Screen. Data for the mlh1 rad18 strain (AID 175). The note with it: S. cerevisiae mlh1 rad18 strain growth inhibition, active compounds read high. The gist of the method: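 Yeast w/ defined DNA-repair lesions; compound exposure; growth vs vehicle controls → % inhibition.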
[7] abbreviates: at 5.0 µM (retest, dose inferred, filed as 0.5).
The mark [8] stands for this setting: at 50.0 µM (retest, dose inferred, filed as 5.0).

As for `CCCCN(CCCC)CN1C(=O)/C(=C/c2ccc(NC(C)=O)cc2)NC1=S`, the growth inhibition in assay [1] (setting [7]) is 7%; in assay [1] (setting [8]) it was 62%; in assay [1] (at 50.0 µM), 78% (active); in assay [2] (setting [7]) it was -7%; in assay [2] (setting [8]) it was 64%; in assay [2] (at 50.0 µM), 79.6% (active). Further, the growth inhibition in assay [3] (setting [7]) was -1%; in assay [3] (setting [8]) it was 64%; in assay [3] (at 50.0 µM), 79.9% (active); in assay [4] (setting [7]), -2%; in assay [4] (setting [8]), 63%; in assay [4] (at 50.0 µM) it was 79.8% (active). For the same compound, the growth inhibition is -15% in assay [5] (setting [7]); 53% in assay [5] (setting [8]); 72.7% (active) in assay [5] (at 50.0 µM); -3% in assay [6] (setting [7]); 79% (active) in assay [6] (setting [8]); 86.2% (active) in assay [6] (at 50.0 µM).
On to `CCCCCCCCCCCCCCCC[NH][Ge]([NH]CCCCCCCCCCCCCCCC)([NH]CCCCCCCCCCCCCCCC)[NH]CCCCCCCCCCCCCCCC`, for which the growth inhibition in assay [1] (setting [7]) was 98% (active); in assay [1] (setting [8]), 96% (active); in assay [1] (at 50.0 µM), 87.4% (active); in assay [2] (setting [7]) it was 99% (active); in assay [2] (setting [8]), 97% (active); in assay [2] (at 50.0 µM), 91.5% (active). Moreover, the growth inhibition in assay [3] (setting [7]) is 99% (active); in assay [3] (setting [8]), 96% (active); in assay [3] (at 50.0 µM), 90.2% (active); in assay [4] (setting [7]), 99% (active); in assay [4] (setting [8]) it was 96% (active); in assay [4] (at 50.0 µM) it was 89.2% (active). Also, the growth inhibition was 99% (active) in assay [5] (setting [7]); 97% (active) in assay [5] (setting [8]); 87.2% (active) in assay [5] (at 50.0 µM); 98% (active) in assay [6] (setting [7]); 95% (active) in assay [6] (setting [8]); 87.2% (active) in assay [6] (at 50.0 µM).
As to `OC(c1ccc(Cl)cc1)c1ccc(Cl)cc1`, the growth inhibition in assay [1] (setting [7]) was -7%; in assay [1] (setting [8]), 100% (active); in assay [1] (at 50.0 µM), 79% (active); in assay [2] (setting [7]), -11%; in assay [2] (setting [8]), 100% (active); in assay [2] (at 50.0 µM), 98.2% (active). The growth inhibition was -7% in assay [3] (setting [7]); 100% (active) in assay [3] (setting [8]); 75.2% (active) in assay [3] (at 50.0 µM); -17% in assay [4] (setting [7]); 100% (active) in assay [4] (setting [8]); 85.3% (active) in assay [4] (at 50.0 µM). Further, the growth inhibition was -11% in assay [5] (setting [7]); 100% (active) in assay [5] (setting [8]); 98.8% (active) in assay [5] (at 50.0 µM); -6% in assay [6] (setting [7]); 99% (active) in assay [6] (setting [8]); 85.2% (active) in assay [6] (at 50.0 µM).
For the compound `CCN(CC)CCNc1ccc(C)c2sc3cccc(O)c3c(=O)c12`, the growth inhibition in assay [1] (setting [7]) was 86% (active); in assay [1] (setting [8]) it was 99% (active); in assay [1] (at 50.0 µM) it was 99.2% (active); in assay [2] (setting [7]), 3%; in assay [2] (setting [8]), 72% (active); in assay [2] (at 50.0 µM) it was 99.7% (active). In addition, the growth inhibition in assay [3] (setting [7]) is 15%; in assay [3] (setting [8]), 96% (active); in assay [3] (at 50.0 µM) it was 99.5% (active); in assay [4] (setting [7]), 2%; in assay [4] (setting [8]) it was 85% (active); in assay [4] (at 50.0 µM) it was 55.5%. In addition, the growth inhibition was 10% in assay [5] (setting [7]); 96% (active) in assay [5] (setting [8]); 99.5% (active) in assay [5] (at 50.0 µM); 12% in assay [6] (setting [7]); 99% (active) in assay [6] (setting [8]); 99.3% (active) in assay [6] (at 50.0 µM).
Take `CN1CCC(/C=C/c2cccc3ccccc23)CN1` (configuration not stated) (tested in a mixture with another compound): the growth inhibition in assay [1] (setting [7]) is 1%; in assay [1] (setting [8]), 93% (active); in assay [1] (at 50.0 µM), 71.5% (active); in assay [2] (setting [7]), 18%; in assay [2] (setting [8]) it was 71% (active); in assay [2] (at 50.0 µM), 71.3% (active). Moreover, the growth inhibition in assay [3] (setting [7]) was -1%; in assay [3] (setting [8]) it was 91% (active); in assay [3] (at 50.0 µM) it was 79.3% (active); in assay [4] (setting [7]), 3%; in assay [4] (setting [8]), 27%; in assay [4] (at 50.0 µM), 23.2%. Also, the growth inhibition in assay [5] (setting [7]) was -4%; in assay [5] (setting [8]) it was 52%; in assay [5] (at 50.0 µM), 35.9%; in assay [6] (setting [7]) it was -1%; in assay [6] (setting [8]), 95% (active); in assay [6] (at 50.0 µM), 81.3% (active).
Consider `Cc1cc(N(CCOS(C)(=O)=O)CCOS(C)(=O)=O)ccc1C=Nc1ccccc1C(=O)O`, for which the growth inhibition is 7% in assay [1] (setting [7]); 76% (active) in assay [1] (setting [8]); 83.5% (active) in assay [1] (at 50.0 µM); 15% in assay [2] (setting [7]); 66% in assay [2] (setting [8]); 74.3% (active) in assay [2] (at 50.0 µM). For the same compound, the growth inhibition in assay [3] (setting [7]) is 4%; in assay [3] (setting [8]), 62%; in assay [3] (at 50.0 µM), 79.8% (active); in assay [4] (setting [7]), 4%; in assay [4] (setting [8]) it was 57%; in assay [4] (at 50.0 µM), 68.2%. The growth inhibition is -2% in assay [5] (setting [7]); 31% in assay [5] (setting [8]); 38.5% in assay [5] (at 50.0 µM); 28% in assay [6] (setting [7]); 91% (active) in assay [6] (setting [8]); 95.1% (active) in assay [6] (at 50.0 µM).
For `O=C(N/C(=C\c1ccc(Oc2ccc(Cl)c(Cl)c2)cc1)c1nc2ccccc2[nH]1)c1ccccc1`, the growth inhibition was 29% in assay [1] (setting [7]); 97% (active) in assay [1] (setting [8]); 97.8% (active) in assay [1] (at 50.0 µM); 10% in assay [2] (setting [7]); 97% (active) in assay [2] (setting [8]); 98.3% (active) in assay [2] (at 50.0 µM). The growth inhibition is 10% in assay [3] (setting [7]); 97% (active) in assay [3] (setting [8]); 98% (active) in assay [3] (at 50.0 µM); 13% in assay [4] (setting [7]); 65% in assay [4] (setting [8]); 95.6% (active) in assay [4] (at 50.0 µM). The growth inhibition in assay [5] (setting [7]) is 15%; in assay [5] (setting [8]), 95% (active); in assay [5] (at 50.0 µM) it was 97.2% (active); in assay [6] (setting [7]), 6%; in assay [6] (setting [8]), 89% (active); in assay [6] (at 50.0 µM), 98.2% (active).
Take `N#CC(C(=O)C(=O)Nc1ccc(Cl)c(Cl)c1)c1c(Cl)cccc1Cl` (configuration not stated): the growth inhibition was -1% in assay [1] (setting [7]); 4% in assay [1] (setting [8]); 25.9% in assay [1] (at 50.0 µM); -2% in assay [2] (setting [7]); -10% in assay [2] (setting [8]); 3.15% in assay [2] (at 50.0 µM). Also, the growth inhibition in assay [3] (setting [7]) is -1%; in assay [3] (setting [8]) it was -1%; in assay [3] (at 50.0 µM) it was 2.95%; in assay [4] (setting [7]), 4%; in assay [4] (setting [8]), -4%; in assay [4] (at 50.0 µM) it was 43%. For the same compound, the growth inhibition in assay [5] (setting [7]) was -1%; in assay [5] (setting [8]), -1%; in assay [5] (at 50.0 µM), -3.2%; in assay [6] (setting [7]), -2%; in assay [6] (setting [8]), -5%; in assay [6] (at 50.0 µM) it was 31.4%.
As to `Cc1c2c(c(C)c3c1OC(C)(C)CC3)OC(C)(C)CC2`, the growth inhibition was -10% in assay [1] (setting [7]); -4% in assay [1] (setting [8]); 34.6% in assay [1] (at 50.0 µM); -13% in assay [2] (setting [7]); -7% in assay [2] (setting [8]); 77.2% (active) in assay [2] (at 50.0 µM). In addition, the growth inhibition in assay [3] (setting [7]) is -14%; in assay [3] (setting [8]), 8%; in assay [3] (at 50.0 µM), 62.2%; in assay [4] (setting [7]) it was -6%; in assay [4] (setting [8]), 0%; in assay [4] (at 50.0 µM), 46.5%. Also, the growth inhibition in assay [5] (setting [7]) is -5%; in assay [5] (setting [8]), -5%; in assay [5] (at 50.0 µM) it was 11.2%; in assay [6] (setting [7]) it was -13%; in assay [6] (setting [8]) it was -7%; in assay [6] (at 50.0 µM), 98.2% (active).
